# Measurements taken from PubChem BioAssay AID686979 (National Center for Advancing Translational Sciences (NCATS), 2013).
# Hit rate of the full screen: of about 420,000 compounds, about 50,000 (12%) were called active. Inconclusive results (about 26%) are left out. Calls come from the whole dose curve; as a rule, active = well fitted inhibition curve with a large enough effect; inconclusive = small, poorly fitted or top-dose-only effect; inactive = flat fitted curve, though single readings scatter. Many of the other results were omitted from the sample, so actives are more common in it than they were.
# Assay: qHTS for Inhibitors of human tyrosyl-DNA phosphodiesterase 1 (TDP1): qHTS in cells in presence of CPT; note: nearly all actives have a fitted effect of over 55% in size
# Settings: chicken DT40 Tdp1-/-;hTDP1 cells + 20 nM CPT, ATP luminescence, 48 h; series mostly up to 46.2 µM; activity change, negative = growth inhibition: at the top concentration
# How it was run: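 Cell growth measured by CellTiter-Glo luminescence after a minimum 48 h, 37 C compound exposure with 20 nM CPT in Tdp1-knockout DT40 cells stably expressing hTDP1, seeded 400/well; qHTS titration format.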
# % is set by controls: 0 for no effect and ±100 for the full control effect; potency is the fitted concentration of half-maximal effect.
SMILES,"activity change, negative = growth inhibition",Potency
O=C(O)CSCc1ccc(C(=O)O)o1,-5.59% (inactive),
CC(=O)N/C(=C/c1ccc(OC(F)F)cc1)C(=O)O,6.08% (inactive),
O=C1/C(=C/c2ccc(F)cc2)SC(=S)N1CCCC(=O)N1CCCCC1CCO (stereo unspecified),,16.4 µM (active)
CSCCC(NC(=O)c1ccco1)C(=O)NCCc1ccc(F)cc1 (stereo unspecified),-11.6% (inactive),
COc1ccc(CC(NC(C)=O)C(=O)NC2CCN(C(=O)c3ccc(Cl)cc3)CC2)cc1 (stereo unspecified),8.85% (inactive),
CCO[C@H]1OC(C(=O)NCc2ccccc2)=C[C@@H](c2coc3ccccc3c2=O)[C@@H]1CCCO,,23.1 µM (active)
CC1CCC2(CC1)NC(=O)N(CC(=O)c1cccn1C)C2=O (stereo unspecified),2.2% (inactive),
Cc1ccc(C)c2[nH]c(=O)c(CCNC(=O)CC(C)C)cc12,10.6% (inactive),
CCCCNC(=O)C1CCCNC1=O (stereo unspecified),-27.3% (inactive),
Cc1ccc(OCC(=O)Oc2ccccc2[N+](=O)[O-])cc1,9.02% (inactive),
COc1ccc(C(=NN)c2ccc(OC)cc2)cc1,4.73% (inactive),
NC(c1csc(NC(=O)Nc2cccc(C(F)(F)F)c2)n1)C1CCCCC1 (stereo unspecified),,20.6 µM (active)
Cc1cc(C)cc(Oc2c(C(F)(F)F)oc3cc(OCC(=O)O)ccc3c2=O)c1,-5.4% (inactive),
CCOC(=O)c1ccccc1OC(=O)Oc1ccccc1C(=O)OCC,7.31% (inactive),
O=C1c2ccccc2C(=O)N1CCC(O)C[N+](=O)[O-] (stereo unspecified),-25.6% (inactive),
O=C(OCC(=O)N1CCN(C(=O)c2ccco2)CC1)c1c(Cl)cccc1Cl,-3.35% (inactive),
Cc1ccc(S(=O)(=O)N2CCC(C(=O)OCC(=O)N(C)c3ccccc3)CC2)cc1C,-3.59% (inactive),
Cc1nn(C)c(C)c1S(=O)(=O)N1CCc2ccccc21,-8.41% (inactive),
CC(=O)c1c(C)[nH]c(C(=O)OCC(=O)Nc2c(C)cccc2C)c1C,,20.6 µM (active)
COc1cccc(N(CC(=O)NCc2ccccc2)C(=O)CCC(=O)Nc2nccs2)c1,-20.2% (inactive),
Cc1ccc(C)c(S(=O)(=O)Nc2cc(C)on2)c1,-2.88% (inactive),
COc1ccc(OC)c2[nH]c(=O)c(CCNC(=O)C(=O)c3c[nH]c4ccccc34)cc12,,10.3 µM (active)
CN(Cc1ccccc1)C(=O)c1ccc(NC2=NC3CS(=O)(=O)CC3S2)cc1 (stereo unspecified),2.81% (inactive),
CCn1c(SCC(=O)NC2CC2)nnc1-c1ccncc1,2.34% (inactive),
c1ccc(-c2c[nH]c(-c3ccccc3)c2)cc1,13.2% (inactive),
CCn1cc(/C=C(\NC(=O)c2cc(OC)c(OC)c(OC)c2)C(=O)N2CCN(C)CC2)c2ccccc21,-20.7% (inactive),

SMILES,"activity change, negative = growth inhibition",Potency
Cc1c(C)n(Cc2ccc(Cl)cc2)c2ccc(C(=O)NCCc3ccc(S(N)(=O)=O)cc3)cc12,,18.4 µM (active)
Cc1ccn(CC(=O)N2N=C(C(F)F)CC2(O)C(F)F)n1 (stereo unspecified),-25.3% (inactive),
O=C(CCC(=O)N/N=C/c1ccc(Br)o1)N/N=C/c1ccc(Br)o1,-1.67% (inactive),
COc1ccc(Nc2cc(=O)oc3ccccc23)cc1,,2.91 µM (active)
C=CCn1c(SCC(=O)NC(=O)Cc2ccccc2)nc2ccccc2c1=O,0.809% (inactive),
Cc1cccc(NC(=O)CSc2nc3c(c(=O)[nH]2)CCC3)c1C,4.77% (inactive),
Cc1ccc(C(=O)NCCSc2c(C)[nH]c3ccccc23)cc1C,,18.4 µM (active)
O=c1ccn([C@@H]2O[C@H](COP(=O)(O)OP(=O)(O)OP(=O)(O)O)[C@@H](O)[C@H]2O)c(=O)[nH]1,-29.6% (inactive),
CC(=O)c1ccc(S(=O)(=O)Nc2ccc(-c3ccc4nncn4n3)cc2)cc1,26% (inactive),
COc1ccc(NC(=O)CC(NC(C)c2ccccc2)C(=O)O)cc1 (stereo unspecified),7.18% (inactive),
OC[C@@H]1CN(C2CCCC2)C[C@H](n2cnc3c(NC4CCC4)ncnc32)O1,-0.382% (inactive),
COC(=O)c1cc(CNC(=O)CC(C)c2ccccc2)ccc1OC (stereo unspecified),9.19% (inactive),
CC(=O)Nc1cccc(C(=O)OCC(=O)NCc2cc(C)c(O)c(C)c2)c1,3.43% (inactive),
CSc1ncnc2sc(C)c(C)c12,,inactive
CCN(CC)Cc1cc(C(C)=O)ccc1O,-1.53% (inactive),
COc1cc(/C=N/O)cc(Br)c1OCc1cccc(Cl)c1,-6.06% (inactive),
COc1ccc(-c2onc3ccc(C(C)=O)cc23)cc1,-25.5% (inactive),
Cc1cccc(OCC(=O)NCC(=O)N/N=C/c2ccc(N(C)C)cc2)c1,-7.65% (inactive),
CC(C)C[C@H](NC(=O)Nc1cccc(C(F)(F)F)c1)C(=O)O,1.51% (inactive),
O=C(CN1CCN(S(=O)(=O)c2ccc(Cl)s2)CC1)N1CCCCC1,-25.8% (inactive),
O=C(CN1CCCSc2ccccc21)N1CCN(S(=O)(=O)c2cccc(F)c2)CC1,,16.4 µM (active)
CCOc1ccccc1C1CC(c2cccc(NS(C)(=O)=O)c2)=NN1C(=O)c1ccccc1 (stereo unspecified),-6.18% (inactive),
CC(C)[C@@H](NC(=O)OC(C)(C)C)C(=O)NCC1CCC(C(=O)N[C@@H](Cc2ccccc2)C(=O)O)CC1 (stereo partly specified),5.99% (inactive),
Cc1ccc(NS(=O)(=O)c2ccc3c(c2)NC(=O)CO3)cc1,-25.8% (inactive),
COc1ccccc1/C=C/C=N/n1c(-c2ccc(Cl)cc2Cl)n[nH]c1=S,-20.8% (inactive),
Cc1cccc(N=Nc2c(C)[nH]n(-c3ccccc3)c2=O)c1,2.08% (inactive),

SMILES,"activity change, negative = growth inhibition",Potency
COc1ccc(NS(=O)(=O)c2ccc(N3CCN(CCO)CC3)c([N+](=O)[O-])c2)cc1,,9.2 µM (active)
Cc1nnc(CN(C)Cc2cn[nH]c2-c2ccc(-c3ccccc3)cc2)o1,-0.178% (inactive),
O=c1[nH]c(-c2cccs2)nc2ccccc12,-22.6% (inactive),
CC(=O)c1ccc(S(=O)(=O)N(C)CCCC(=O)N(C)Cc2ccccc2F)cc1,-5.41% (inactive),
CCN(CC)S(=O)(=O)c1ccc2nc(COC(=O)c3n[nH]c4ccccc34)[nH]c2c1,-5.88% (inactive),
CCS(=O)(=O)N1Cc2ccccc2CC1C(=O)Nc1nc2ccc(F)cc2s1 (stereo unspecified),-0.226% (inactive),
Cc1ccc(S(=O)(=O)c2c(COC(=O)c3cccc(Cl)c3)c(-c3ccccc3)nn2C)cc1,,23.1 µM (active)
O=C(Nc1ccc(-c2csc(Nc3cccc(C(F)(F)F)c3)n2)cc1)c1cccc(C(F)(F)F)c1,,9.2 µM (active)
Cc1ccc(-c2ccc(CCC(=O)O)n2-c2ccc(C(N)=O)cc2)cc1,-23.8% (inactive),
CC(C)Cn1c(N)c(C(=O)COC(=O)CN2C(=O)C3CC=CCC3C2=O)c(=O)n(C)c1=O (stereo unspecified),,16.4 µM (active)
C(=Nc1ccc(/C=C/c2ccnc3ccccc23)cc1)Nc1ccc(/C=C/c2ccnc3ccccc23)cc1,,10 µM (active)
CC(C)CCNC(=O)c1ccc2c(Cl)c3c(nc2c1)CCC3,0.827% (inactive),
CCCCOC(=O)Nc1nnc(CC(=O)NCc2ccccc2)s1,2.02% (inactive),
CCC1Oc2ccccc2N(CC(=O)NCCCN2CCN(CC)CC2)C1=O (stereo unspecified),-2.74% (inactive),
Cc1ccnc(-n2sc3ccccc3c2=O)n1,,7.31 µM (active)
Cc1cccc(NC(=O)CSc2ncc(-c3ccccc3)[nH]2)c1C,,25.9 µM (active)
CCOC(=O)Cc1ncccc1C(=O)Nc1ccc(OC)cc1,7.57% (inactive),
Cc1cc(C)cc(NC(=O)NC2CCCCCCC2)c1,-26% (inactive),
Cn1nnnc1SCC(=O)NNC(=O)c1ccc(Br)cc1,0.881% (inactive),
CC1=NN(C(=O)CCCc2ccccc2)C(O)(C(F)(F)F)C1 (stereo unspecified),3.77% (inactive),
CC1CCc2sc(C(=O)NCC(c3ccco3)N3CCCCC3)cc2C1 (stereo unspecified),,16.4 µM (active)
COc1cccc(C(=O)NCc2ccc3c(c2)CCN3C(=O)c2ccncc2)c1,-12.1% (inactive),
CC(C)NC(=O)N1CCN(c2ccncc2S(=O)(=O)N2CCCCC2)CC1,2.06% (inactive),
CN(Cc1ccccc1)C(=O)COC(=O)c1ccccc1Nc1ccccc1,-0.608% (inactive),
CCCCNC(=O)N(O)C1N(/N=C/c2ccccc2O)C(=S)SC1(C)C (stereo unspecified),-27.3% (inactive),
OCC1(Cc2ccccc2C(F)(F)F)CCN(Cc2ccncc2)CC1,-29.8% (inactive),

SMILES,"activity change, negative = growth inhibition",Potency
COCCCNC(=S)N(Cc1ccccc1)Cc1ccc(F)cc1,-7.85% (inactive),
COc1ccc(S(=O)(=O)NC(C)c2ccccc2)cc1C(=O)N1CCCCC1 (stereo unspecified),-21.2% (inactive),
Cn1c(CC2Sc3ccccc3NC2=O)nnc1SCC(=O)c1ccc(Cl)cc1 (stereo unspecified),-7.86% (inactive),
NNC(=O)c1ccc(Cl)cc1Cl,2.28% (inactive),
CC(C)NC(=S)N1CCN(C(c2ccccc2)c2ccccc2)CC1,,29.1 µM (active)
Cc1ccc(S(=O)(=O)NCCC(=O)NC2CCN(Cc3ccccc3)CC2)cc1,-19.8% (inactive),
CN(CC1CCCO1)S(=O)(=O)c1ccc(C(=O)Nc2ccc([N+](=O)[O-])cc2)cc1 (stereo unspecified),,23.1 µM (active)
CCOc1ccc(OCC)c(-c2c(=O)n(OCc3ccc(Cl)cc3)c3ccccc3[n+]2[O-])c1,,7.31 µM (active)
CN(C)C(=O)c1ccc2c(c1)C1C3CCC(C3)C1C(c1ccccc1)N2 (stereo unspecified),,16.4 µM (active)
O=C(Nc1ccccc1N1CCOCC1)c1ccc(OCc2cscn2)cc1,-9.05% (inactive),
Cc1ccc(OCc2cc(C(=O)N(C)CCn3ccnc3C)no2)cc1C,-13.2% (inactive),
COc1ccc(NC(=O)CSc2nccn2Cc2ccc3c(c2)OCO3)cc1,-24% (inactive),
COc1ccccc1NC(=O)[C@H](COCc1ccccc1)NC(=O)OC(C)(C)C,,23.1 µM (active)
CCOc1ccc(N(CC(=O)NCCc2ccc(OC)cc2)S(C)(=O)=O)cc1,8.24% (inactive),
O=S(=O)(Nc1ccc(Cl)cn1)c1cnc(Cl)c(Br)c1,-18.1% (inactive),
Cc1ccc(O/C=C2\OC(=O)c3ccccc32)cc1,-28% (inactive),
COc1cc(OC)cc(C2=Cc3ccccc3C(CC(=O)c3ccco3)N2c2ccc(-c3cnc(OC)nc3)cc2)c1 (stereo unspecified),-28.8% (inactive),
COc1cc(C(F)(F)F)c(C(=O)N(C)c2ccc(Cl)cc2)cn1,-27.9% (inactive),
Cc1c(CN2CCC(n3nccc3NC(=O)CCc3ccccc3)CC2)cnn1C,-2.41% (inactive),
COC(=O)c1ccc(C)c(NC(=O)C2CC(=O)N(C3CCCC(C)C3C)C2)c1 (stereo unspecified),-28.8% (inactive),
Cc1cccc(C)c1NC(=O)CSc1nc2c([nH]1)c(=O)n(C)c(=O)n2C,-0.0789% (inactive),
COc1cccc(/C=C2/SC(=S)N(CC(=O)NC3C=CS(=O)(=O)C3)C2=O)c1 (stereo unspecified),-24.6% (inactive),
Nc1nc(NCC(=O)O)nc(N2CCCCCC2)c1[N+](=O)[O-],5.37% (inactive),
